Screening data from PubChem.
This is a sample that favours compounds with a hit; in the whole collection about 15% have one here.
Pf growth 48h = inhibits P. falciparum growth in the first generation, 48 h; Potency, µM (top dose mostly 28.7 µM), for the others: at the highest dose activity change, negative = inhibition, usual class: inhibitors; AID 504832; P. falciparum luciferase growth in erythrocytes, 48 h; 310,000 compounds, 5.9% hits; also: potency is read from the fitted curve at half-maximal effect; % is scaled to controls: 0 for no effect and ±100 for the full control effect
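Parasite viability was followed by luminescence of a genomically integrated firefly luciferase. Cultures held 0.1% parasitemia at 2% hematocrit (final), incubated under 5% CO2 at 37 C.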
Pf growth 96h = P. falciparum growth inhibition at 96 hours; P. falciparum luciferase reporter growth, 96 h; Potency, µM (series often up to 28.7 µM), without a hit: at the highest dose activity change, negative = inhibition, actives largely listed as inhibitors; 320,000 compounds, 6.9% hits; also: potency is read from the fitted curve at half-maximal effect; % is scaled to controls: 0 for no effect and ±100 for the full control effect
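Readout is luminescence from an integrated firefly luciferase in P. falciparum. Red cells, 2% hematocrit and 0.05% parasitemia final, were cultured with compound through two parasite generations (96 hours) at 37 C, 5% CO2.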
SARS PLpro yeast = SARS-CoV PLP inhibition in yeast | S. cerevisiae expressing SARS-CoV PLpro, growth rescue | Potency, µM (highest dose often 32.9 µM), without a hit: top-dose activity, positive = growth rescue, usual class: activators | 330,000 compounds, 0.19% hits | AID 485353; calls by dose curve; also: potency is read from the fitted curve at half-maximal effect; 0% is about no effect; nearly all actives have a fitted effect of over 55% in size
HCV inhibitor = blocks hepatitis C virus | Huh7.5.1 HCVcc-Cre infection, luciferase reporter, 44 h | Potency, µM (top dose mostly 41.8 µM), without a hit: at the highest dose activity change, negative = inhibition, actives largely listed as inhibitors | 340,000 compounds, 3.4% hits | AID 651820; also: potency is read from the fitted curve at half-maximal effect; % is scaled to controls: 0 for no effect and ±100 for the full control effect
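Compounds are dispensed onto cells plated 4 h earlier at 1,000 per well, with HCVcc-Cre virus (about 0.5 moi) added next. Following 44 h of culture, luminescent signal is measured for 15 sec after 15 min with substrate at room temperature.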
Sm TGR block = S. mansoni TGR enzyme inhibition; Q962Y6; purified TGR, DTNB reduction, TNB absorbance 405 nm; Potency, µM (top dose mostly 114 µM), without a hit: top-dose activity change, negative = inhibition, hits mostly inhibitors; 360,000 compounds, 3% hits; AID 485364; also: potency is read from the fitted curve at half-maximal effect; % is scaled to controls: 0 for no effect and ±100 for the full control effect; nearly all actives have a fitted effect of over 60% in size
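First, TGR (20 nM dispensed) and NADPH were mixed with compound. Second, a 15 min room-temperature incubation followed. Third, further NADPH and then DTNB were added to start the reaction. Finally, TNB absorbance was monitored kinetically.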
HCMV antiviral = blocks human cytomegalovirus replication. HFF cells, HCMV-luciferase reporter, 72 h; stronger effect = lower value. activity change, negative = inhibition, % at 57.5 µM. 410,000 compounds, 4.5% hits. AID 1259415; in the data active = activity change below about -60%; inconclusive = no clear call, values can overlap the other calls; inactive = above about -39%; also: % is scaled to controls: 0 for no effect and ±100 for the full control effect
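Steps: HFFs plated, 16 h 37C; compounds added; HCMV-luciferase added to MOI 1 PFU/cell; 72 h 37C; OneGlo reagent, 5 min room temperature; luminescence read, normalized to controls.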
* marks the source's active call; other numbers are inactive results; ? = inconclusive; . = no result shown. Unless noted, calls follow the shape of the dose curve; as a rule, active = well fitted curve in the direction sought with a large enough effect; inconclusive = small, poorly fitted or top-dose-only effect, or another doubt; inactive = no such curve, though single readings can be large; an effect the other way counts as inactive or inconclusive.

SMILES | Pf growth 48h | Pf growth 96h | SARS PLpro yeast | HCV inhibitor | Sm TGR block | HCMV antiviral
COC(=O)CN(C)C(=O)c1ccc2nc(Cc3cccc(Cl)c3)oc2c1 | -0.1% | ? | 0.6% | 2.1% | 6.8% | 35.4
Cc1cc(C(=O)CSc2nc(N)cc(=O)[nH]2)c(C)n1CCc1ccc(F)cc1 | 1.6% | 3.1% | 1.2% | ? | 0.0% | -81.6*
COc1ccc(NC(=O)c2cn3c4c(ccc(Cl)c4c2=O)OC(C)C3)cc1OC (stereo not drawn) | . | . | . | . | -7.9% | -13.1
CCn1c(Oc2ccccc2C)nc2c1c(=O)n(C)c(=O)n2C | 2.4% | -4.1% | -5.5% | 2.5% | -3.8% | -73.6*
CCOc1ccc(C(c2c(O)cc(C)n(CCOC)c2=O)N2CCN(c3ccccc3)CC2)cc1 (stereo not drawn) | . | . | . | . | 6.31µM* | 1.0
CCN1C(=O)CC(Sc2ccccc2C(=O)O)C1=O (stereo not drawn) | -81.3% | . | -1.3% | 7.9% | ? | -17.3
CCc1ccc2c(c1)NC(=O)C2(C)Cc1ccc(C(F)(F)F)nc1 (stereo not drawn) | . | . | . | . | . | -24.9
CCn1cc(C(=O)NCc2ccc(F)cc2)c(=O)c2cc(S(=O)(=O)N(C)C)ccc21 | . | . | . | . | -2.1% | -1.2
Cc1ccc(/C=C/C2=Cc3c(sc(NC(=O)CSc4n[nH]c(N)n4)c3C#N)C(C)(C)C2)o1 | ? | 23.8% | 11.6% | . | 2.51µM* | .
COc1cccc(CNS(=O)(=O)c2c(C(=O)N3CCC(C)CC3)c(C)n(C)c2C)c1 | . | . | . | . | 5.5% | -3.1
CCC(=O)Nc1c(C#N)c2nc3ccccc3nc2n1-c1ccc(C)cc1 | . | . | . | 14.0% | . | -27.2
CCOC(=O)c1sc(Nc2nc3c(OC)cccc3s2)cc1C | -57.5% | -64.0% | -127.7% | 10µM* | 3.6% | -4.8
Cc1ccc(Cl)cc1NC(=S)N/N=C/c1cccc2ccccc12 | 2.08µM* | ? | -0.4% | ? | 22.8% | -35.1
COc1ccc(C(=O)NN/C(C)=C/C(=O)c2ccccc2)cc1 | ? | ? | -2.3% | -20.6% | 8.8% | 17.8
O=c1c(Cl)c(NCCCO)cnn1-c1nc2ccccc2[nH]1 | 348.3% | 462.5% | -31.6% | 10µM* | 8.91µM* | -98.2*
CCCCOc1ccc(-c2nonc2NC(=O)c2ccco2)cc1 | . | . | . | . | -2.5% | -12.3
Cc1cc2cc(CCNC(=O)c3cccs3)c(=O)[nH]c2cc1C | 70.0% | -15.4% | 3.0% | -20.2% | -16.0% | -99.4*
Cc1ccc(C)c(NC(=S)NC2CC3CCC(C2)N3Cc2ccco2)c1 (stereo not drawn) | ? | 11.7µM* | 2.7% | 3.7% | 21.8% | -12.1
Cc1c(CCOC(=O)C23CC4(C)CC(C)(CC(C)(C4)C2)C3)sc[n+]1CC(=O)c1ccccc1 | ? | 10.0% | 0.7% | 11.5% | . | -100.5*
Cc1nnc2n(c1=O)C(CS(=O)(=O)c1ccc3ccccc3c1)CS2 (stereo not drawn) | -16.7% | 151.7% | 2.2% | -9.9% | ? | -16.8
O=C(CN1CCCC1)N1c2ccccc2Sc2ccc(C(F)(F)F)cc21 | ? | 2.3% | 9.8% | ? | -8.2% | ?
CC(=O)N1c2ccc(S(=O)(=O)N3CCC(C(=O)NCc4ccc(Cl)cc4)CC3)cc2CC1C (stereo not drawn) | 9.28µM* | -24.4% | 0.9% | ? | -8.5% | ?
CCOc1ccc(OCC)c(NC(=O)CCc2nc3cccnc3n2Cc2cccs2)c1 | . | . | . | . | -2.6% | -19.7
Cc1ccc(NC(=O)Cn2c(=O)n(-c3ccc(C)cc3)c(=O)c3c2cnn3C)cc1 | . | . | . | . | -2.2% | 9.2
CCOC(=O)C1CCCN(c2c(C(=O)c3ccc(C)cc3)cnc3ccc(OCC)cc23)C1 (stereo not drawn) | . | . | . | . | -10.2% | ?
COc1ccc(C)cc1-n1c(N)c(C#N)c(C#N)c1-c1ccc(OC)c(OC)c1OC | 11.7µM* | 50.0% | 3.7% | -29.4% | 4.5% | -0.4
CC(=O)Nc1ccc(NC(=O)COC(=O)c2c3c(nc4ccccc24)CCN(Cc2ccccc2)C3)cc1 | 10.4µM* | 5.86µM* | 1.3% | 12.6µM* | -7.2% | 25.7
Cc1cc(C)c2c(=O)[nH]c(SCC(=O)c3ccc(F)c(C)c3)nc2n1 | 29.4% | 21.6% | 0.7% | 20.4% | -1.1% | -102.6*
